Results published in PubChem BioAssay (NCI).
Values joined by “and” are separate entries in the source; they are usually repeats but may differ in a detail not shown here. Equal entries are not always repeated. This is part of a sample that, as a whole, favours compounds with a hit. Of some 83,000 tested, about 20% had one in any assay.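 Treatment: one concentration, 48 hours, 96-well format. Scoring: percent growth, with anything below 10 considered active.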 A number with no mark means an inactive call. Active and inactive are the calls of the source.

System: MDA-MB-468 breast
Test: NCI-60 one-dose screen, 48 h (100 = growth as untreated, 0 = no growth, -100 = all killed)
Conditions: 10 µM unless noted

Which growth does the source give for `c1n[nH]cc1-c1nc2ccc3[nH]ncc3c2c2c1CCCC2` here?
Its growth is 15.2%.

`Cc1ccc(/C=C2\CN(Cc3cn(CCNc4ccnc5cc(Cl)ccc45)nn3)C/C(=C\c3ccc(C)cc3)C2=O)cc1` was tested. Which growth did it give?
Its growth is -31.1% (active).

Which growth does the source give for `Clc1ccc2c(NCCNc3nc(N4CCOCC4)nc4ccccc34)ccnc2c1` here?
Its growth is 25.1%.

How did the growth turn out when `CC1(C)CC[C@]2(C(=O)O)CC[C@]3(C)C(=CCC4[C@@]5(C)C[C@@H](O)[C@@H]6OC(c7cccc([N+](=O)[O-])c7)OC[C@@]6(C)C5CC[C@]43C)C2C1` (stereo not given in full) was run?
The growth was 76%.

Which growth does the source give for `Cc1cc(N2CCN(CCNc3ccnc4cc(Cl)ccc34)CC2)nc(N2CCOCC2)n1` here?
Its growth is 24.3%.

How did the growth turn out when `CNC1=CC(=O)c2c(C(=O)OC)c(C)[n+]([O-])c(C)c2C1=O` was run?
The growth was 34.7%.

With `Cn1cc(-c2csc(-c3cn(C(=O)OC(C)(C)C)c4ccccc34)n2)c2cccnc21` as the compound, how does the growth read?
The growth was -8.84% (active).

For `O=[N+]([O-])c1cccc(CN(Cc2cccc([N+](=O)[O-])c2O)c2ccccc2)c1O`, which growth is on record?
Its growth is 108%.

With `Nc1c(C(=O)Nc2cccc(Cl)c2)sc2ncc(Br)cc12` as the compound, how does the growth read?
Its growth is 94.1%.

How did the growth turn out when `CCOC(=O)c1cnn(-c2nc(-c3ccc(F)cc3)c(C#N)c(N3CCOCC3)n2)c1N` was run?
The growth was 92.6%.

Which growth does the source give for `COc1ccc(/C=C(\C#N)C(=O)N2c3ccccc3Sc3ccc(SC)cc32)cc1F` here?
The growth was 72.3%.

`CCOC(=O)C1=C(C)C(Cl)=N/C1=C\c1[nH]c(Cl)c(C)c1C(=O)OCC` was tested. Which growth did it give?
The growth was 102%.

With `Cc1c(NCC(=O)Nc2nc3ccccc3[nH]2)c(=O)n(-c2ccccc2)n1C` as the compound, how does the growth read?
The growth was 106%.

`N#CC1=C(/N=C/c2ccccc2)Oc2c(ccc3ccccc23)C1c1ccccc1` (stereo not given) was tested. Which growth did it give?
Its growth is 6.43% (active).

With `O=C1NN(c2ccccc2)C(c2cccnc2)=N/C1=C\c1cccnc1` as the compound, how does the growth read?
Its growth is 90%.

For `COc1cccc(OC(=O)c2ccccc2)c1OC(=O)c1ccccc1`, which growth is on record?
Its growth is 39.4%.

`N[C@@H]1CCCN(c2c(/C=C3\SC(=O)NC3=O)cccc2-c2ccccc2)C1` was tested. Which growth did it give?
Its growth is 55.8%.

For `CCNCCNc1cc(-c2cccc(C(F)(F)F)c2)c(C#N)c2nc3ccccc3n12`, which growth is on record?
Its growth is -84.3% (active).

For `CC(=O)O[C@@H]1CC2C(C)(C)CCCC2(C)C2=C1C(=O)C(C(C)C)=CC2=O` (stereo not given in full), which growth is on record?
The growth was -35.6% (active).

For `OB1OCc2cc(/C=C/c3cccc(C(F)(F)F)c3)ccc21`, which growth is on record?
The growth was 5.08% (active).

Which growth does the source give for `Cc1cc(C(C)(C)C)cc(C)c1CC1=NCCN1` here?
The growth was 93.5%.

For `COc1ccc(-c2c3c(cn2Cc2cccc(OC)c2)-c2oncc2CCC3)cc1`, which growth is on record?
The growth was 88.7%.

Which growth does the source give for `CN=C(N)N/N=C(\C)c1ccc2c(c1)Cc1cc(/C(C)=N/NC(N)=NC)ccc1-2` here?
The growth was -90.7% (active).

For `N=C(N)c1ccc(-c2ccc(-c3cc(Cl)cc(Cl)c3)s2)s1`, which growth is on record?
The growth was -63.4% (active).

For `O=C(O)c1cc(=O)[nH]c(=O)[nH]1`, which growth is on record?
The growth was 97.9% and 80.6%.

Which growth does the source give for `Cc1nccc2c3ccc(OCc4cn(-c5ccc(Cl)cc5)nn4)cc3n(CCCc3ccccc3)c12` here?
The growth was 10.6%.

How did the growth turn out when `O=C(Cn1ccnc1)Nc1ccc(-c2nc3ccccc3s2)cc1` was run?
Its growth is 0.748% (active).

For `COC1=CC=CC2(OC)C3(O)CCCc4cccc(c43)N3C(=O)COC132` (stereo not given), which growth is on record?
The growth was 115%.

For `COc1ccc(C(=O)/C=C/c2ccc(OCc3ccc(Cl)cc3)c(OC)c2)cc1OC`, which growth is on record?
The growth was 50.9%.

`NC(N)=Nc1nc2ccccc2o1` was tested. Which growth did it give?
The growth was 106%.

How did the growth turn out when `CS(=O)(=O)Nc1cc(-c2ccc3ncnc(Nc4ccc5[nH]ncc5c4)c3c2)cnc1Cl` was run?
The growth was 16.6%.

For `COc1cc(/C=C/C(=O)N2CCC=CC2=O)cc(OC)c1OC`, which growth is on record?
Its growth is 22.7%.

How did the growth turn out when `O=C(Nc1ncc(Cc2cc(C(F)(F)F)ccc2Cl)s1)C(=S)N1CCOCC1` was run?
Its growth is 84.3%.

`CN1C(=O)/C(=C2\SC(=Nc3ccccc3)N(Nc3ccccc3)C2=O)c2ccccc21` was tested. Which growth did it give?
Its growth is 94.7%.

`COc1ccc(CC(=O)Nc2nn3c(-c4cc(C(F)(F)F)cc(C(F)(F)F)c4)nnc3s2)cc1` was tested. Which growth did it give?
The growth was 48.4%.

With `Br/C(=N\Nc1nn[nH]n1)c1ccccc1` as the compound, how does the growth read?
The growth was 104%.

Which growth does the source give for `CCC(=O)NC(O)C(Cl)(Cl)C(C)Cl` (stereo not given) here?
Its growth is 92.5%.

`O=C(Nc1ccc([N+](=O)[O-])cc1)c1cc2ccccc2cc1O` was tested. Which growth did it give?
The growth was -8.75% (active).

Which growth does the source give for `CCCS(=O)(=O)c1nc(NC2CC2)cc(-c2ccc3c(ccn3C3CC(C)(C)NC(C)(C)C3)c2)n1` here?
Its growth is -72.4% (active).

With `CCCNNC(=O)c1ccc(CNC(=O)/C=C/c2ccccc2)cc1` as the compound, how does the growth read?
Its growth is 54.5% [2.5 µM].

For `Cc1ccc(C(=O)Nc2ccccc2N)cc1`, which growth is on record?
Its growth is 79.1%.

Which growth does the source give for `C=CCn1c(C)nc2ccc(Nc3nc(Nc4ccc5nc(C)n(CC=C)c5c4)c4ccccc4n3)cc21` here?
Its growth is -92.8% (active).

`CCOC(=O)n1cc(C2=C(c3ccc(OC)c(OC)c3)COC2=O)c2ccccc21` was tested. Which growth did it give?
The growth was -41.8% (active).

With `COc1ccc(-c2nc3c(c(C)nn3-c3ccc(F)cc3)c(=O)[nH]2)cc1` as the compound, how does the growth read?
The growth was 88.9%.

Which growth does the source give for `C#COc1cccc(Nc2ncnc3ncc(NC(=O)CCl)cc23)c1` here?
The growth was 4.95% [6.25 µM] (active).

How did the growth turn out when `N#CC1(Nc2ccc3c4c(cccc24)CC3)CCCCC1` was run?
Its growth is -35.3% (active).

For `CN1C(=O)N(C)C2C1NC(=S)N2/N=C/C=C/c1ccccc1[N+](=O)[O-]` (stereo not given), which growth is on record?
Its growth is 6.39% (active).

For `CCCCCC(=C/c1ccccc1)/C=N/N=C(N)N`, which growth is on record?
Its growth is -87.4% (active).

How did the growth turn out when `N=C(N)c1ccc(-c2ccc(-c3ccc(-c4cccs4)s3)s2)cc1F` was run?
Its growth is 79.5%.

`CC(=O)Oc1cc2cnc3c4cc(OC(C)=O)c(OC(C)=O)cc4ccc3c2cc1OC(C)=O` was tested. Which growth did it give?
Its growth is -7.77% (active).

`O=C(NC(=S)Nc1cccc(NC(=S)NC(=O)c2ccccc2)c1)c1ccccc1` was tested. Which growth did it give?
The growth was 98.5%.

For `O=c1c2cnn(-c3ccccc3)c2n2c(CN3CCOCC3)nnc2n1-c1ccccc1`, which growth is on record?
The growth was 116%.

Which growth does the source give for `CCN(CCO)CC(=O)c1cc(Cl)cc(Cl)c1Cl` here?
The growth was 110%.

`CN(C)C/C=C/C(=O)Nc1cc2c(Nc3ccc(F)c(Cl)c3F)ncnc2cc1OCCOC(F)F` was tested. Which growth did it give?
Its growth is -40.8% (active).

How did the growth turn out when `COc1cc(/C=C/C(=O)c2ccccc2)cc(OC)c1OC` was run?
Its growth is 64.7%.

Which growth does the source give for `COc1nc2ccccc2cc1-c1nc2c(cnn2-c2ccccc2)c(=O)[nH]1` here?
The growth was 35.9%.

`COc1cc(-c2nn(-c3cccc(NC(=O)c4ccc(N5CCOCC5)c(C(F)(F)F)c4)c3)cc2-c2ccncc2)ccc1Cl` was tested. Which growth did it give?
The growth was -37.8% (active).

`COc1ccc(C(C)=C(c2ccc(OCCN(C)C)cc2)c2ccc(OCCN(C)C)cc2)cc1` was tested. Which growth did it give?
The growth was -76.9% (active).

`COc1ccc2c(=O)cc(-c3ccccc3)[nH]c2c1` was tested. Which growth did it give?
The growth was 7.37% (active) and -4.48% (active).

How did the growth turn out when `COc1cc2nc(Nc3cccc(Cl)c3)nc(N)c2cc1OC` was run?
Its growth is 26.8%.

`COc1ccc2c(c1)N(CCO)C1=C(C(=O)OC1)C2c1cccc(Br)c1` (stereo not given) was tested. Which growth did it give?
The growth was 12.9%.

How did the growth turn out when `O=C(Nc1cc(Cl)ccc1O)c1cccc(Nc2ccnc(C(F)(F)F)c2)c1` was run?
Its growth is 16%.

With `O=C(Nc1ccc(Br)cc1F)c1cc(I)ccc1O` as the compound, how does the growth read?
Its growth is -1.19% (active).

For `O=c1oc2ccc(I)cc2c(=O)n1-c1ccc(F)cc1F`, which growth is on record?
The growth was -8.85% (active).

For `O=C(/C=C/c1ccc(C(F)(F)F)cc1)c1ccc(Nc2nc(NCCO)nc(Nc3ccc(Cl)cc3)n2)cc1`, which growth is on record?
Its growth is 69.4%.

With `Cc1ccc(/C=C/C(=N/N=C(N)N)c2ccccc2)cc1` as the compound, how does the growth read?
Its growth is -6.79% (active).

How did the growth turn out when `Cc1ccc(-c2cc3nc(C(Cl)Cl)nc(-c4ccc(S(=O)(=O)N(C)C)cc4)n3n2)cc1` was run?
The growth was 82%.

How did the growth turn out when `CCCCCCN(CCCCCC)c1ccc(/C=C2/SC(=O)NC2=O)c(C)c1` was run?
Its growth is 80.6%.

`Cc1cc(OI)c(C(C)C)cc1-c1cc(C(C)C)c(OI)cc1C` was tested. Which growth did it give?
The growth was 108%.

`CCCCCCCCCCCCCCCC1=NCCN1` was tested. Which growth did it give?
Its growth is -32.9% (active).

`CC(=O)Nc1ccc(CC#N)cc1Br` was tested. Which growth did it give?
Its growth is 102%.

How did the growth turn out when `c1cncc(CNc2ccccc2-c2nnc(Nc3ccc4c(c3)OCCO4)o2)c1` was run?
Its growth is -0.422% (active).

For `COc1cc2nc(-c3ccc(C(F)(F)F)cc3)cc(OCCN3CCCC3)c2cc1OC`, which growth is on record?
The growth was 89.4%.

For `Cc1c(O)c(=O)ccn1C1CCC(CC2CCC(n3ccc(=O)c(O)c3C)CC2)CC1` (stereo not given), which growth is on record?
Its growth is 0.337% (active).

Which growth does the source give for `O=C1CSC2=NCCN12` here?
Its growth is 105% and 100%.

For `O=C1c2cccc3cccc(c23)C(=O)N1N1C(=O)c2cccc3c(N4CCNCC4)ccc(c23)C1=O`, which growth is on record?
The growth was 91%.

Which growth does the source give for `C/C(=N\Nc1cc(C)c2cc(C)ccc2n1)c1ccccn1` here?
The growth was -69% (active).

`COC(=O)C(Br)(C(=O)OC)C(Br)C(Br)C(Br)c1ccccc1` (stereo not given) was tested. Which growth did it give?
Its growth is 7.49% (active).

Which growth does the source give for `O=c1c2ccccc2n(C[C@H]2CO2)c2ccccc12` here?
Its growth is -7.32% (active).

With `CCN1CCN(c2ccc(Nc3ncc4ccc5ncn(C(C)C)c5c4n3)nc2)CC1` as the compound, how does the growth read?
Its growth is -41.3% (active).

For `Cc1[nH]n(-c2cccc(Cl)c2)c(=O)c1/C=C1\C=Nc2ccc(Br)cc21`, which growth is on record?
The growth was 35.7%.

`O=C(NC(Cc1cn(Cc2ccccc2)cn1)C(=O)O)OCC1c2ccccc2-c2ccccc21` (stereo not given) was tested. Which growth did it give?
Its growth is 107%.

Which growth does the source give for `CC(=O)c1cc2c(N)c(C(=O)Nc3cccc4ccccc34)sc2nc1C` here?
The growth was 4% (active).

With `CCCCCCCCCCCCCCCCN=C(CC(=O)O)C(=O)O` as the compound, how does the growth read?
The growth was 95.2%.

For `COc1ccc(CCN2CC=Cn3c2nc2ccccc2c3=O)cc1`, which growth is on record?
The growth was -0.686% (active).
